Bioassay records deposited in PubChem BioAssay by National Center for Advancing Translational Sciences (NCATS).
BAZ2B block = blocks human BAZ2B. Q9UIF8. AlphaScreen BAZ2B-H3K14Ac peptide displacement. Potency, µM (series often up to 114 µM), for the others: top-dose activity change, negative = inhibition, usual class: inhibitors. 360,000 compounds, 4.4% hits. AID 504333; further: potency means the concentration at half of the fitted maximal effect; on the % scale 0 is the no-effect control and ±100 the full control effect; nearly all actives have a fitted effect of over 60% in size
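Compounds, titrated to a top concentration of 110 uM, were incubated 30 min at room temperature with preformed BAZ2B/acetyl-K14 H3 peptide complex (50 nM each). Proximity signal was measured by AlphaScreen after 20 min with beads.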
KAT2A inh = blocks human GCN5L2 histone acetyltransferase; GCN5L2 HAT assay, ThioGlo1 CoA-SH fluorescence; AID 504327; 390,000 compounds, 0.21% hits; Q92830; Potency, µM (series often up to 58.9 µM), without a hit: at the highest dose activity change, negative = inhibition, most hits filed as inhibitors; further: potency means the concentration at half of the fitted maximal effect; on the % scale 0 is the no-effect control and ±100 the full control effect
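Titration-based screen in which CoA formation is detected via maleimide probe ThioGlo1 (50uM) turning fluorescent on thiol reaction; substrates H3(1-25) 75uM and acetyl-CoA 70uM, GCN5L2 20nM, 20 min incubation at room temperature.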
PLK1 PBD block = blocks phosphopeptide binding to human PLK1 polo-box domain; 360,000 compounds, 2.8% hits; Plk1 PBD binding of FITC phosphopeptide, fluorescence polarization; Potency, µM, for inactives: max response, negative = inhibition, hits mostly inhibitors; further: potency means the concentration at half of the fitted maximal effect; series mostly up to about 57 µM; on the % scale 0 is the no-effect control and ±100 the full control effect; nearly all actives have a fitted effect of over 65% in size
HP1b binding inh = inhibitors of HP1-beta chromodomain binding to methylated histone tails; AlphaScreen HP1-beta / biotin-H3K9me3 peptide binding; Potency, µM (top dose mostly 114 µM), inactives show at the top dose activity change, negative = inhibition, actives largely listed as inhibitors; 390,000 compounds, 0.56% hits; P83916; further: potency means the concentration at half of the fitted maximal effect; nearly all actives have a fitted effect of over 70% in size
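Compound inhibition of the preformed complex between 50 nM HP1-beta and 50 nM biotinylated H3K9me3 peptide was read by AlphaScreen. Buffer was PBS pH 7.4 with 0.01% Tween-20. Incubations ran 30 min at room temperature, with 10 ug/mL donor/acceptor beads.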
PI5P4Ka inh = blocks human PI5P4K alpha kinase activity; P48426; PI5P4Kalpha enzyme, ADP-Glo luminescence, 60 min; stronger effect = lower value; max response, %; 330,000 compounds, 1.2% hits; AID 652105; active means max response of -50% or lower; inconclusive means between -30% and -50%; inactive means -30% or higher; further: value at the top dose of about 77 µM; on the % scale 0 is the no-effect control and ±100 the full control effect
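Quantitative HTS of the MLSMR library against PI5P4Kalpha with substrate. ATP added last at 5 microM final; room temperature, 60 minutes. Remaining ATP depleted, ADP converted and read as luminescence.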
JMJD2A Tudor inh = JMJD2A Tudor domain (human) inhibition | O75164 | AlphaScreen JMJD2A-Tudor / H3K4me3 peptide binding | Potency, µM (series often up to 114 µM), inactives show at the top dose activity change, negative = inhibition, actives largely listed as inhibitors | 390,000 compounds, 4.4% hits | AID 504339; further: potency means the concentration at half of the fitted maximal effect; on the % scale 0 is the no-effect control and ±100 the full control effect; nearly all actives have a fitted effect of over 50% in size
Target sequence (O75164 whole entry, looked up, the tested form may be a part): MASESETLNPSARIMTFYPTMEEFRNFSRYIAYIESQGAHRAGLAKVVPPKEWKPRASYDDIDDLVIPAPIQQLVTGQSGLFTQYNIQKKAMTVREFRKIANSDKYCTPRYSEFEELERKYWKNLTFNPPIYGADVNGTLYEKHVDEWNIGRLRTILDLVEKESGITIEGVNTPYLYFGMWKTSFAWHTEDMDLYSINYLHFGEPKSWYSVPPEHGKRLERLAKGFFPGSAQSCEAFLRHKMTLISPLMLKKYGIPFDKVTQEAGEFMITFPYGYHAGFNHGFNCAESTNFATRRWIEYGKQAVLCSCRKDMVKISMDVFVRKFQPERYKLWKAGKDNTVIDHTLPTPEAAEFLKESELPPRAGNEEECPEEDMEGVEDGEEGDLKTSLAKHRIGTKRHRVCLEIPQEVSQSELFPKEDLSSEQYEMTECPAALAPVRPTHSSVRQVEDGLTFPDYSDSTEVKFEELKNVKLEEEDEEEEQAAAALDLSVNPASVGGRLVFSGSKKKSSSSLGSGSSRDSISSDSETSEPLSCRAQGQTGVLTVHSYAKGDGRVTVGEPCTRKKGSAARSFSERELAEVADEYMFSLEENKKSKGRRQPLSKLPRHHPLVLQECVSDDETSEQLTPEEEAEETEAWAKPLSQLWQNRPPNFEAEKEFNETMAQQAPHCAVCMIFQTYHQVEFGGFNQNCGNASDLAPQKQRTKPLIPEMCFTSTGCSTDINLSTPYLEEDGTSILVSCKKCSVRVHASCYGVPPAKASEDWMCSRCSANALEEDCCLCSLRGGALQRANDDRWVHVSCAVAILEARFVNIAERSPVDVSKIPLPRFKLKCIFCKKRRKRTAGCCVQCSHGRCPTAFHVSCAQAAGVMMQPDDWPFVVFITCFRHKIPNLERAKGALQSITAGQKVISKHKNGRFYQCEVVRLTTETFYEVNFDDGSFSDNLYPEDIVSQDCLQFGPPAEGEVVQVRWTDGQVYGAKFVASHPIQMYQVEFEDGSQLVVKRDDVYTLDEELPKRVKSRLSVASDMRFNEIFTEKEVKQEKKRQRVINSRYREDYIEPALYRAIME
* hit, by the source's call; u = inconclusive; x = no result given; [ ] = dose if it differs, or a comment. An excerpt weighted towards active compounds, which were near 7% of everything screened. Unless noted, the call rests on the fitted dose curve; in most records, active means well fitted curve in the direction sought with a large enough effect; inconclusive means small, poorly fitted or top-dose-only effect, or another doubt; inactive means no such curve, though single readings can be large; an effect the other way counts as inactive or inconclusive.

SMILES	BAZ2B block	KAT2A inh	PLK1 PBD block	HP1b binding inh	PI5P4Ka inh	JMJD2A Tudor inh
CCCCC(=O)NC(c1ccc(OC)cc1)c1ccc2cccnc2c1O (configuration not stated)	x	x	-1%	x	1	x
CCCCc1c(O)nc(SCC(=O)NCC2CCCO2)[nH]c1=O (configuration not stated)	x	-3%	-7%	39%	-22	11%
COc1cc(OC)c(NS(=O)(=O)c2cc(C(=O)OCC(=O)NCC3CCCO3)ccc2OC)cc1Cl (configuration not stated)	-5%	-5%	-19%	27%	9	-17%[57.1 µM]
Cc1cccc(C(c2sc3nc(-c4ccco4)nn3c2O)N2CCN(c3ccccc3F)CC2)c1 (configuration not stated)	-38%	-9%	x	-16%	x	u
Cc1cccc(CC2C(=O)Nc3ccccc32)c1 (configuration not stated)	u	-5%	x	19%	x	-14%
C=CCN(c1ccccc1OC)S(=O)(=O)c1cccc(C(=O)OCC(=O)c2c(N)n(C)c(=O)n(C)c2=O)c1	x	x	-1%	-1%	-1	-29%
C#CCOCCOCCOCCNc1nc(N2CCN(C(=O)C([C@@H](C)CC)n3cc(C(N)CC(C)C)nn3)CC2)nc(N2CCN(C(=O)[C@H](CCC(=O)O)n3cc(C(N)Cc4ccc(O)cc4)nn3)CC2)n1 (some centres not stated)	u	0%	-1%	55%	10	79µM*
CN(Cc1ccccc1)C(=O)C(=O)c1c[nH]c2ccccc12	x	x	2%	x	1	x
O=C(O)c1cccc(Nc2ccncc2[N+](=O)[O-])c1	-18%	2%	24µM*	29%	u	20µM*
CC1CCN(C(=S)NC(=O)c2ccc(F)cc2)CC1	x	-3%	-4%	2%	7	-28%
CCCOc1ccc(OCCN2CCCC(C)C2)cc1 (configuration not stated)	56µM*	2%	3%	39%	0	u
CCCCNC(=O)C1(C)CCCCN1C(=O)c1cc(C)n(C(C)(C)C)n1 (configuration not stated)	x	x	-2%	x	0	x
Cc1ccc(C(=O)O)cc1Nc1nc2ccccc2n2nnnc12	u	-16%	x	1%	x	32µM*
CCOC(=O)c1c(N)sc(=S)c2c1CCC2	45µM*	-4%	u	u	u	u
CCN(CC)c1ccc(NC(=O)CN2CCN(CC(=O)Nc3ccc(OC)cc3)CC2)cc1	-26%	-3%	-1%	12%	2	-21%
Cn1c(SCC(=O)Nc2nncs2)nnc1C1CC1	50µM*	-16%	u	-34%	-29	56µM*
CCC(=O)Nc1ccc(C(=O)CSc2nnc(-c3ccccc3F)n2C2CC2)cc1	-2%	-4%	-10%	31%	-51*	-11%
O=[N+]([O-])c1ccc(/C=C/c2ccc3cccc(O)c3n2)cc1	-7%	4%	-2%	48%	-4	-6%
CCOC(=O)c1ccc2ncc(C(=O)OCC)c(NCCN3CCOCC3)c2c1	-26%	-10%	-3%	43%	-2	-11%
C[C@H](CO)N1C[C@H](C)[C@@H](CN(C)C(=O)Nc2ccc3c(c2)OCO3)Oc2ccc(NC(=O)CCN3CCOCC3)cc2C1=O	x	-3%	-7%	50%	-11	-6%
Cc1ccccc1N1CC(=O)N(c2ccccc2C)CC1=O	6%	-9%	0%	37%	2	1%
COC(=O)c1ccc(C(=O)Nc2ccc(C(C)C)cc2N)cc1	-10%	0%	30µM*	-4%	-7	-27%
COCCn1c(SCC(=O)Nc2ccc3c(c2)OCCO3)nnc1C(C)C	-1%	-3%	-24%	21%	4	-20%
Cc1cccc(/C=N/n2c(-c3ccccc3)n[nH]c2=S)c1O	u	-5%	27µM*	50µM*	-13	22µM*
COc1ccc(S(=O)(=O)N2CCOC2CNC(=O)C(=O)NCc2ccc(F)cc2)cc1OC (configuration not stated)	-4%	u	1%	29%	0	-8%
SMILES	BAZ2B block	KAT2A inh	PLK1 PBD block	HP1b binding inh	PI5P4Ka inh	JMJD2A Tudor inh
COCCN=c1scc(-c2ccc3c(c2)NC(=O)CO3)n1/N=C(\C)c1ccc(O)cc1	28µM*	2%	-5%	u	-3	22µM*
Oc1c(CN2CCCCC2)cc(Br)c2cccnc12	28µM*	-3%	u	26%	-21	22µM*
COc1ccc(OC)c2nc3c(cc12)CCC3	3%	u	1%	3%	0	-12%
CCN(CC(=O)Nc1ccc(NC(C)=O)cc1)C(=O)c1cccc(-n2cccc2)c1	50µM*	-15%	-4%	u	-17	-32%
COc1ccccc1OC(C)C(=O)NCC1(N2CCOCC2)CCCCC1 (configuration not stated)	-1%	-7%	x	18%	x	-23%
CCc1ccccc1N1CC23C=CC(O2)C(C(=O)OCC(C)C)C3C1=O (configuration not stated)	-4%	-6%	u	44%	9	-2%
COc1ccc(C(=O)Nc2cccc(C)n2)cc1S(=O)(=O)N1CCCc2ccccc21	x	x	2%	9%	5	-25%
O=Nc1c(-c2ccccc2)cc2ccccn12	79µM*	-8%	-9%	7%	0	-36%
O=C(NN1C(=O)/C(=C/C=C/c2ccco2)SC1=S)c1ccncc1	5.6µM*	-10%	4.7µM*	13µM*	-79*	14µM*
Cc1ccc(NC(=O)COc2ccc(-c3nn(C)c(=O)c4ccccc34)cc2)c(C)c1	-2%	9%	x	32%	x	-2%
CCOC(=O)c1sc(NC(=O)CN2CCN(c3ccc(OC)cc3)CC2)nc1C	35µM*	-2%	-16%	u	1	56µM*
CC(C)c1cc(-c2nc(-c3ccc(Cl)cc3)no2)n[nH]1	-8%	-4%	x	25%	x	-11%
O=C(NC(Sc1ccc(Cl)cc1)C(=O)O)c1ccccc1 (configuration not stated)	x	x	13µM*	x	9	x
O=C(O)c1ccccc1C(=O)Nc1n[nH]c(=S)s1	32µM*	18µM*	27µM*	28µM*	x	13µM*
CC(C)[C@H](NS(=O)(=O)c1ccc2c(c1)OCCO2)C(=O)OCC(=O)Nc1cc(Cl)ccc1Cl	-6%	-9%	30µM*	u	-8	u
CCCCCCCCCCCCCCCC(=O)OCC(O)C1OC(=O)C(O)=C1O (configuration not stated)	x	8.9µM*	x	x	x	x
COc1ccc(NCC(=O)N/N=C/c2c(C)nn(Cc3ccccc3)c2Cl)cc1	45µM*	-6%	-6%	-28%	-5	u
COCCNC(=O)c1cnc2sc(N3CCC(C)CC3)nn2c1=O	0%	-5%	x	13%	x	3%
Cc1ncc(N=Nc2ccccc2)c(-c2ccccc2)n1	14µM*	-25%	-8%	32µM*	4	40µM*
